Measurements as given in PubChem BioAssay (NCI).
Compounds without any hit were thinned out: in the full panel of roughly 83,000, 20% have a hit.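 Assay: single dose, 48 h. Readout: percent growth (0 = no net growth; negative = cell death). Active: <10.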 Calls of active or inactive are those of the source.

Experiments:
Test in all cases: NCI-60 one-dose screen, 48 h (100 = growth as untreated, 0 = no growth, -100 = all killed)
Settings in all cases: 10 µM unless noted
HCT-15 colon = test system: HCT-15 colon
HT29 colon = test system: HT29 colon
SNB-19 CNS = test system: SNB-19 CNS
U251 CNS = test system: U251 CNS
PC-3 prostate = test system: PC-3 prostate
SK-MEL-5 melanoma = test system: SK-MEL-5 melanoma
UACC-62 melanoma = test system: UACC-62 melanoma
LOX IMVI melanoma = test system: LOX IMVI melanoma
SK-MEL-28 melanoma = test system: SK-MEL-28 melanoma
SNB-75 CNS = test system: SNB-75 CNS

Measured: growth

N/C(=N\c1nc2c(Cl)cccc2s1)C(Cl)(Cl)Cl
inactive: HCT-15 colon 81.3% | HT29 colon 46.8% | SNB-19 CNS 72.7% | U251 CNS 57.3% | PC-3 prostate 65% | SK-MEL-5 melanoma 96.1% | UACC-62 melanoma 75.4% | LOX IMVI melanoma 62.4% | SK-MEL-28 melanoma 83.3%

O=C(COc1ccc(/C=C2\SC(=O)NC2=O)cc1)Nc1ccc(C(=O)/C=C/c2cc3ccccc3nc2Cl)cc1
inactive: HCT-15 colon 76.8% | SNB-19 CNS 82% | U251 CNS 69% | PC-3 prostate 65.6% | SK-MEL-5 melanoma 33.5% | UACC-62 melanoma 70.6% | LOX IMVI melanoma 47.8% | SK-MEL-28 melanoma 99.2%
active: HT29 colon 4.19%

Oc1ccccc1-c1nnc(SCc2ccc(O)c3ncccc23)n1-c1ccccc1
active: SK-MEL-5 melanoma -60.3% | UACC-62 melanoma -8.29% | LOX IMVI melanoma 3.79%
inactive: HCT-15 colon 17.6% | HT29 colon 14.6% | SNB-19 CNS 16.5% | U251 CNS 11.5% | PC-3 prostate 20.5% | SK-MEL-28 melanoma 14.8%

NC(=O)N1N=C(c2cc3ccccc3oc2=O)CC1c1cn(-c2ccccc2)nc1-c1ccc(Cl)cc1 (stereo unspecified)
inactive: HCT-15 colon 19.4% | HT29 colon 35.9% | SNB-19 CNS 45% | U251 CNS 30.5% | PC-3 prostate 25.9% | SK-MEL-5 melanoma 19.5% | UACC-62 melanoma 38.7% | LOX IMVI melanoma 20.3% | SK-MEL-28 melanoma 60.1%

COc1ccc(-c2nnc(SCc3ccc(O)c4ncccc34)o2)cc1
inactive: HCT-15 colon 10.1% | HT29 colon 89.1% | SNB-19 CNS 22.3% | U251 CNS 20% | PC-3 prostate 26.2% | UACC-62 melanoma 42.8% | LOX IMVI melanoma 19.7% | SK-MEL-28 melanoma 41.7%
active: SK-MEL-5 melanoma 9.31%

N#Cc1c(-c2cccs2)cc(-c2cnccn2)nc1SCC(=O)NNC(=S)Nc1ccc(F)cc1
inactive: HCT-15 colon 102% | HT29 colon 116% | SNB-19 CNS 94.7% | U251 CNS 101% | PC-3 prostate 99.3% | SK-MEL-5 melanoma 89.5% | UACC-62 melanoma 87.8% | LOX IMVI melanoma 72.1% | SK-MEL-28 melanoma 114%

O=C1[C@H]2Cc3c([nH]c4ccccc34)[C@H](c3ccc(Cl)cc3)N2C(=O)CN1C1CCN(Cc2c(Cl)cccc2Cl)CC1
inactive: HCT-15 colon 39.5% | HT29 colon 18.2% | SNB-19 CNS 80.6% | U251 CNS 69.5% | PC-3 prostate 49.3% | SK-MEL-5 melanoma 66.3% | UACC-62 melanoma 88.8% | LOX IMVI melanoma 15.3% | SK-MEL-28 melanoma 98.8%

Oc1ccc(CSc2nnc(-c3ccc(Oc4ccccc4)cc3)n2-c2ccccc2)c2cccnc12
inactive: HCT-15 colon 10.8% | HT29 colon 44.8% | SNB-19 CNS 13.8% | U251 CNS 11.9% | PC-3 prostate 17.3% | SK-MEL-28 melanoma 14.6%
active: SK-MEL-5 melanoma -24.1% | UACC-62 melanoma -25.4% | LOX IMVI melanoma 4.48%

Oc1ccc(CSc2nnc(-c3ccc(Br)cc3)o2)c2cccnc12
inactive: HCT-15 colon 10.7% | HT29 colon 111% | SNB-19 CNS 20% | U251 CNS 12.5% | PC-3 prostate 23% | SK-MEL-5 melanoma 12% | UACC-62 melanoma 27.3% | LOX IMVI melanoma 20.3% | SK-MEL-28 melanoma 32.8%

O=C1[C@H]2Cc3c([nH]c4ccccc34)[C@@H](c3c(Cl)cccc3Cl)N2C(=O)CN1C1CCN(Cc2ccccc2)CC1
inactive: HCT-15 colon 25.5% | SNB-19 CNS 89.6% | U251 CNS 50.1% | PC-3 prostate 77.8% | SK-MEL-5 melanoma 84.6% | UACC-62 melanoma 72.5% | SK-MEL-28 melanoma 93.1%
active: HT29 colon 9.36% | LOX IMVI melanoma -31.2%

O=C(CCCCCCN1CC(=O)N2[C@@H](c3cc(F)cc(F)c3)c3[nH]c4ccccc4c3C[C@H]2C1=O)NO
inactive: HCT-15 colon 96.7% | HT29 colon 47.8% | SNB-19 CNS 65.9% | U251 CNS 57.3% | PC-3 prostate 48.5% | SK-MEL-5 melanoma 47.2% | UACC-62 melanoma 21.4% | LOX IMVI melanoma 19.6% | SK-MEL-28 melanoma 52.7%

Oc1ccc(CSc2nnc(-c3cnccn3)n2-c2ccccc2)c2cccnc12
inactive: HCT-15 colon 19.3% | HT29 colon 79.5% | SNB-19 CNS 19.7% | U251 CNS 20.4% | PC-3 prostate 30% | LOX IMVI melanoma 15.5% | SK-MEL-28 melanoma 32.5%
active: SK-MEL-5 melanoma -22.6% | UACC-62 melanoma 2.61%

Cc1nn(-c2ccc(Cl)cc2)c(C)c1N=Nc1ccc2oc(=O)ccc2c1
inactive: HCT-15 colon 81.4% | HT29 colon 94.5% | SNB-19 CNS 97.3% | U251 CNS 82.8% | PC-3 prostate 80.3% | SK-MEL-5 melanoma 84.3% | UACC-62 melanoma 80.5% | LOX IMVI melanoma 69.6% | SK-MEL-28 melanoma 82.5%

O=C(CSc1ccc(-c2nc3ccccc3[nH]2)cn1)N1CCN(c2ccccc2F)CC1
inactive: HCT-15 colon 72.4% | HT29 colon 94.1% | SNB-19 CNS 89.8% | U251 CNS 90.5% | PC-3 prostate 57.7% | UACC-62 melanoma 52.4% | LOX IMVI melanoma 85.3% | SK-MEL-28 melanoma 87.8%
active: SK-MEL-5 melanoma -32.7%

O=C(/C=C1\C=CN(CCCCO)c2ccccc21)n1ccc2ccccc21
inactive: HCT-15 colon 107% | HT29 colon 109% | SNB-19 CNS 94.8% | U251 CNS 102% | PC-3 prostate 107% | SK-MEL-5 melanoma 98.1% | UACC-62 melanoma 87.6% | LOX IMVI melanoma 114% | SK-MEL-28 melanoma 108%

CCCCCCCCNC(=O)c1ccc(Cn2c(CCCC)nc3c(N)nc4ccccc4c32)cc1
active: HCT-15 colon -55.8% | HT29 colon -23% | U251 CNS -59% | SK-MEL-5 melanoma -96.8% | LOX IMVI melanoma -86.3% | SK-MEL-28 melanoma -94%
inactive: SNB-19 CNS 14.9% | PC-3 prostate 41.5% | UACC-62 melanoma 23.4%

CCOC(=O)c1c(NC(=O)c2cccc(C(F)(F)F)c2)sc2c(CN3CCN(C)CC3)c(O)ccc12
inactive: SK-MEL-5 melanoma 52.7%
active: HCT-15 colon -82.3% | HT29 colon -31.6% | SNB-19 CNS -53.9% | U251 CNS -79.1% | PC-3 prostate -33.9% | UACC-62 melanoma -67.5% | LOX IMVI melanoma -94.7% | SK-MEL-28 melanoma -60.5%

O=[N+]([O-])c1ccc(-c2nnc(SCc3ccc(O)c4ncccc34)o2)cc1
inactive: HCT-15 colon 10.9% | HT29 colon 47.4% | SNB-19 CNS 22.2% | U251 CNS 16.2% | PC-3 prostate 15% | UACC-62 melanoma 25.3% | LOX IMVI melanoma 25% | SK-MEL-28 melanoma 38.9%
active: SK-MEL-5 melanoma -6.14%

COc1cc(/C=N/n2cnc3oc(-c4ccccc4)cc3c2=N)cc(CN2CCCCC2)c1O
active: HCT-15 colon -79.8% | HT29 colon -14.1% | SNB-19 CNS -41.3% | U251 CNS -66.5% | PC-3 prostate -31% | SK-MEL-5 melanoma -89.7% | UACC-62 melanoma -74.8% | LOX IMVI melanoma -86.6% | SK-MEL-28 melanoma -85.8%

Oc1ccc(CSc2nnc(-c3ccc(Cl)cc3)o2)c2cccnc12
active: UACC-62 melanoma 5.12% | LOX IMVI melanoma 4.17%
inactive: HCT-15 colon 14.4% | HT29 colon 102% | SNB-19 CNS 16.5% | PC-3 prostate 21.4% | SK-MEL-5 melanoma 11.1% | SK-MEL-28 melanoma 26.6%

C/C(=C(/C)C1CC1CCN(C(=O)c1ccccn1)S(=O)(=O)c1ccc(C)cc1)C1CCCCC1 (stereo unspecified)
inactive: HCT-15 colon 91.8% | HT29 colon 98.3% | SNB-19 CNS 98.4% | PC-3 prostate 93.4% | SK-MEL-5 melanoma 78.6% | UACC-62 melanoma 63.6% | LOX IMVI melanoma 97.8% | SK-MEL-28 melanoma 97.3%

CCOc1ccc2nc(NC(=O)Nc3ccccc3C)sc2c1
inactive: HCT-15 colon 27% | HT29 colon 14.9% | SNB-19 CNS 53.8% | U251 CNS 48.2% | PC-3 prostate 57.6% | SK-MEL-5 melanoma 59.6% | UACC-62 melanoma 47.2% | SK-MEL-28 melanoma 54.1%

CCCCCc1ccc(S(=O)(=O)N(C(C)=O)c2cccc(-c3csc(N(CCN4CCN(C)CC4)C(C)=O)n3)c2)cc1
inactive: SNB-75 CNS 64% | SNB-19 CNS 60.6% | PC-3 prostate 62.5%
active: HT29 colon -41.4% | U251 CNS -10.8% | SK-MEL-5 melanoma -97.7% | UACC-62 melanoma -71.4% | LOX IMVI melanoma -92.1% | SK-MEL-28 melanoma -85.8%

O=C(Nc1ccccc1)Nc1nc2ccc([N+](=O)[O-])cc2s1
active: HCT-15 colon 8.64% | HT29 colon 9.17% | U251 CNS 6.41% | PC-3 prostate 4% | SK-MEL-5 melanoma -46.5% | UACC-62 melanoma 1.73%
inactive: SNB-19 CNS 13.9% | SK-MEL-28 melanoma 20.2%

CN(c1ccc(Br)cc1)S(=O)(=O)c1ccc(-c2cnc(C3CC3)o2)cc1
inactive: HCT-15 colon 17.7% | HT29 colon 11% | SNB-19 CNS 37.3% | U251 CNS 22.7% | PC-3 prostate 22.4% | SK-MEL-5 melanoma 30% | UACC-62 melanoma 28.5% | SK-MEL-28 melanoma 58.1%

C[C@H]1[C@H](C)CC[C@]2(COC(=O)c3cccnc3)CC[C@]3(C)C(=CC[C@@H]4[C@@]5(C)CCCNC(C)(C)[C@@H]5CC[C@]43C)[C@H]12
inactive: HCT-15 colon 39.5% | HT29 colon 45.5% | SNB-19 CNS 88.6% | U251 CNS 64.4% | PC-3 prostate 35.8% | SK-MEL-5 melanoma 56.4% | UACC-62 melanoma 53.4% | SK-MEL-28 melanoma 75%

O=C(Nc1cc(F)cc2cccnc12)c1cnc(N2CCOCC2)cn1
inactive: HCT-15 colon 32.4% | HT29 colon 30.1% | SNB-19 CNS 88.6% | U251 CNS 94.6% | PC-3 prostate 62.9% | SK-MEL-5 melanoma 83.5% | UACC-62 melanoma 84.9% | LOX IMVI melanoma 19.4% | SK-MEL-28 melanoma 77.4%

O=C(O)c1ccc(-n2cc(CNc3ccc(F)cc3)c(-c3ccc(C(F)(F)F)cc3)n2)cc1
inactive: HCT-15 colon 65.4% | HT29 colon 96.9% | SNB-19 CNS 84.3% | U251 CNS 79.3% | PC-3 prostate 79.4% | SK-MEL-5 melanoma 67.9% | UACC-62 melanoma 89.9% | LOX IMVI melanoma 99.5% | SK-MEL-28 melanoma 88.1%
